Hits are enriched below; roughly 4.1% of the tested compounds scored in any of these assays.
ABHD5-PLIN5 inh: blocks binding of human ABHD5 to perilipin-5. AID 602281. hit rate 0.78% among 360,000. inhibition, % at 4 µM. Split G. princeps luciferase complementation, luminescence, 4 h. Q00G26+Q8WTS1;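 active = inhibition above the mean inhibition across every tested compound plus 3 SD, cut at about 22% in these data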;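 also: 0% = DMSO only wells and the 100% control is not disclosed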
UHRF1 MBD2 ctr: blocks human UHRF1 binding to methylated DNA | inhibition, % at 4.4 µM | UHRF1 binding to methylated oligo, TR-FRET | Q96T88 | hit rate 0.75% among 370,000; in the data active = inhibition above about 21%;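 also: UHRF1 SRA domain binding a hemimethylated CpG hairpin DNA probe; 0% = median of test compound wells and 100% = reference inhibitor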
Target sequence (Q96T88 whole entry, looked up, the tested form may be a part): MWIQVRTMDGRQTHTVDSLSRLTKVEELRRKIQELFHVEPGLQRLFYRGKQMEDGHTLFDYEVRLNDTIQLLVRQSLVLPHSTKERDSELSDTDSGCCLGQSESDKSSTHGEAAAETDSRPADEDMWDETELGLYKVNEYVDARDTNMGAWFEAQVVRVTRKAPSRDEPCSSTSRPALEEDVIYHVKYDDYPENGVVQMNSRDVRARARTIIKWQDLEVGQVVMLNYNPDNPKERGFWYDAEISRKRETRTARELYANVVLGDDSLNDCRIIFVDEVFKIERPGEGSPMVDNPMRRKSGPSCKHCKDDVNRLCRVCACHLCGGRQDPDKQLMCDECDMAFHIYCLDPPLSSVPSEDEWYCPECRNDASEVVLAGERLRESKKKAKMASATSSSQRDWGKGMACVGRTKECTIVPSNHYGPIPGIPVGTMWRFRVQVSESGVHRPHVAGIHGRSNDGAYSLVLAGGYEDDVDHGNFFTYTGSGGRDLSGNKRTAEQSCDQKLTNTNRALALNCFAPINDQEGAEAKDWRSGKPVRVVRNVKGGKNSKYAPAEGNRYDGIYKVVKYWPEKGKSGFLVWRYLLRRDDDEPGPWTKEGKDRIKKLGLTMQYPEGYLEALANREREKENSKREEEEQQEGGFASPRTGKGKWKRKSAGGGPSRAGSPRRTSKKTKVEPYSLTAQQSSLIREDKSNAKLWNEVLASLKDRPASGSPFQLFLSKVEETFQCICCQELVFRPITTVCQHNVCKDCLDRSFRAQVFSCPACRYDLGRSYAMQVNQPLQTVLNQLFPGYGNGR
LEDGF integ inh: blocks HIV-1 LEDGF/p75-dependent DNA integration; TR-FRET IN-LEDGF/p75 DNA integration, Eu/Cy5; inhibition, % at 3.7 µM; hit rate 0.64% among 370,000; AID 743269;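 active = inhibition above the screen-wide mean plus 3 SD, cut at about 13% in these data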;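 also: signal is the Cy5 over europium emission ratio at 671 and 618 nm; 0% = plate median of compound wells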
PRMT1 inh: inhibitors of human PRMT1 | Q99873 | recombinant PRMT1, activity-based probe fluorescence polarization | inhibition, % at 2.79 µM | hit rate 1.3% among 370,000;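 active = inhibition above about 21% made by adding two undisclosed values, limit read from the data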
rCAG RNA binder: binds r(CAG) RNA repeats; inhibition, % at 3 µM; hit rate 1.3% among 370,000; AID 651821; r(CAG) RNA repeat, TO-PRO-1 dye displacement fluorescence;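 active = inhibition above the plate cutoff, the mean of all test compounds on that plate plus 3 SD, cut at about 35% in these data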;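 also: 0% = DMSO alone and 100% = 100 µM mitoxantrone as full dye displacement; higher means more dye released from RNA so lower well fluorescence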
MBD2 DNA inh: inhibitors of human MBD2 binding to methylated oligonucleotide; Q9UBB5; hit rate 0.31% among 370,000; AID 686964; inhibition, % at 4.4 µM; TR-FRET; in the data active = inhibition above about 13%
An asterisk follows results filed as active; nt = no result shown.

SMILES | ABHD5-PLIN5 inh | UHRF1 MBD2 ctr | LEDGF integ inh | PRMT1 inh | rCAG RNA binder | MBD2 DNA inh
CCCCOc1ccc(C(=O)NC2CCCCN(Cc3ccc(C)cc3)C2=O)cc1 (configuration not stated) | nt | -3 | -5 | 2 | 4 | 0
O=C(Nc1ccc([N+](=O)[O-])cc1)c1ccccc1F | 9 | 2 | 1 | -2 | 0 | 1
Cc1ccc2ccccc2[n+]1CCCS(=O)(=O)[O-] | 3 | 36* | 1 | 2 | 2 | 0
CC(=O)c1sc(-c2ccc(F)cc2)cc1NS(=O)(=O)c1ccc(C)cc1 | 0 | 1 | -4 | 1 | 1 | 1
CCOC(=O)c1ccc(NC(=O)CC2SC(=NC)N(C)C2=O)cc1 (configuration not stated) | -4 | 0 | 0 | 1 | 0 | 0
C[C@@H]1CCCCO[C@H](CN(C)C(=O)C2CCCCC2)[C@@H](C)CN([C@H](C)CO)C(=O)c2cc(NS(=O)(=O)c3cccs3)ccc2O1 | nt | -2 | -2 | 0 | 6 | -2
CC1CC(C)CN(C(=O)COC(=O)c2ccc(S(=O)(=O)N(C)c3ccccc3)cc2)C1 (configuration not stated) | 9 | 21* | 7 | -3 | -1 | 2
COC(=O)[C@]12C[C@H](CC(=O)N3CCCC3)C(=O)N(Cc3cccc4ccccc34)C1=C[C@H](C(C)(C)C)O[C@@H]2C | nt | -1 | 0 | 1 | 3 | 4
CCOC(=O)c1cc2c(ccc3ccccc32)oc1=O | 5 | 29* | -3 | 9 | 6 | -5
CC(C)[C@H](NC(=O)C1CC1)C(=O)N1CCC[C@H]1C(=O)NCc1ccccc1 | nt | -4 | 0 | 1 | 1 | 4
C=CCn1c(CNS(=O)(=O)c2ccc(F)cc2)n[nH]c1=S | -9 | 42* | -7 | 4 | -3 | -1
O=S(=O)([N-]c1nc2ccccc2nc1-[n+]1ccc(-c2ccncc2)cc1)c1ccccc1 | 1 | 13 | 2 | 22* | -53 | -3
CC=CCn1c(SCc2ccccc2)nc2c1c(=O)[nH]c(=O)n2C | 3 | -2 | 0 | 24* | 2 | -8
CCCN1CCCCC(NC(=O)c2ccc(F)c(F)c2)C1=O (configuration not stated) | nt | -1 | -2 | 0 | 1 | 5
Cc1ccc(S(=O)(=O)N2CCN(C(=O)CCC(=O)NCCc3ccc(S(N)(=O)=O)cc3)CC2)c(C)c1 | -10 | 44* | -1 | 1 | -2 | 8
CN(C)c1cccc(/C=C2\CC3(OC(=O)c4ccco4)CCCN2C3)c1 (configuration not stated) | nt | -2 | -1 | 0 | 1 | 3
COc1ccc(C(=O)N/N=C/c2c[nH]c3ccccc23)cc1 | -3 | 0 | -4 | 5 | 2 | 3
CCCCCCCCN1C(=O)[C@@H](CC(=O)NCCCN2CCCC2=O)C[C@@]2(C(=O)OC)C1=C[C@H](C(C)(C)C)O[C@@H]2C | nt | 35* | 4 | 1 | 4 | -1
C=CC[C@@H](CC(=O)N[C@H](CO)Cc1ccccc1)C(=O)N[C@H](COC(=O)[C@@H](CC=C)CC(=O)OC(C)(C)C)Cc1c[nH]c2ccccc12 | 11 | 26* | 0 | 2 | -6 | 1
COCCN1C(=O)COc2ccccc2C1C(=O)Nc1c(C)cccc1C (configuration not stated) | -7 | 21* | 0 | 0 | 3 | 6
CCN(CC)CCCNC(=O)c1cc2cc(Cl)ccc2nc1N | nt | -1 | -3 | 1 | 3 | 1
CCOc1ccc(C(=O)OC(C)C(=O)N2CCN(Cc3ccccc3)CC2)cc1 (configuration not stated) | 0 | -3 | -1 | 0 | 1 | -2
Cc1ccc(S(=O)(=O)N2CCCCC2)c2nsnc12 | -3 | 24* | 2 | 1 | 0 | 9
O=C1/C(=C/c2ccc(N3CCOCC3)o2)SC(=Nc2ccccc2)N1CCc1c[nH]c2ccccc12 | 77* | nt | nt | nt | nt | nt
COc1ccc(OC)c(C(=O)COC(=O)c2ccc([N+](=O)[O-])o2)c1 | -1 | -4 | 10 | -2 | 1 | -8
SMILES | ABHD5-PLIN5 inh | UHRF1 MBD2 ctr | LEDGF integ inh | PRMT1 inh | rCAG RNA binder | MBD2 DNA inh
O=C(Nc1ccc2c(c1)OCO2)OC1CCC12CCCCC2 (configuration not stated) | nt | -6 | -4 | -1 | 4 | 3
C[C@@H]1CN([C@H](C)CO)C(=O)c2cc(C#CC3CCCCC3)cnc2O[C@H]1CN(C)Cc1cccnc1 | 13 | 23* | 3 | 1 | 1 | 9
CCN(CC)CCCn1c(=S)[nH]c2ncccc2c1=O | -3 | 21* | 2 | 2 | 1 | 11
CC(C)C[C@H]1COc2cccc(F)c2S(=O)(=O)N1Cc1cn(CCC2OCCO2)nn1 | nt | 0 | 0 | 2 | 2 | 1
CC1=NN(c2ccccc2)C(=O)/C1=C/c1c(O)n(-c2ccc(F)cc2)[nH]c1=O | 1 | -8 | 2 | 3 | 91* | -2
O=C(NNc1nc2ccccc2s1)Nc1ccc(Cl)c(Cl)c1 | -13 | 1 | -2 | 23* | 13 | 1
COc1cc(C2Nc3cccc4cccc(c34)N2)cc(OC)c1OC(C)=O | 2 | -4 | -1 | 7 | 29 | -3
O=C(NCc1ccco1)c1ccc(COCC(F)(F)C(F)F)cc1 | 0 | 0 | 1 | -2 | 41* | -1
O=C(Nc1ccccc1N1CCOCC1)c1cnccn1 | -5 | 37* | 4 | 0 | -1 | -2
CCc1nnc(NS(=O)(=O)c2ccc(NC(=O)/C=C/C(=O)O)cc2)s1 | 4 | 0 | -4 | 2 | 7 | -5
COc1cccc(C=C2Cc3ccccc3C2=O)c1 | 23* | -4 | -3 | 1 | 3 | -1
COc1cc(C=NN=c2sc3ccccc3n2C)ccc1OCCO | nt | -3 | 3 | -5 | 2 | -5
COc1ccc(N=C2S/C(=C\c3ccc(OC(C)C(=O)O)c(OC)c3)C(=O)N2CCc2c[nH]c3ccccc23)cc1 (configuration not stated) | -1 | -1 | 3 | -2 | 49* | -5
COC(=O)c1ccc(CC(=O)c2ccc(O)cc2O)o1 | 2 | nt | nt | nt | nt | nt
Cc1ccc2c(c1)N(C(=O)CSc1nncn1C)C(C)(C)c1ssc(=S)c1-2 | 6 | 0 | 0 | 29* | -2 | -5
O=C(c1cccc(C(=O)N2CCN(c3ncccn3)CC2)c1)N1CCN(c2ncccn2)CC1 | 2 | 1 | -6 | -3 | -2 | 2
COCC(=O)Nc1c(C(=O)Nc2ccc3c(c2)OCO3)oc2ccccc12 | -7 | 51* | 0 | -3 | 0 | 2
Clc1cccc(Cl)c1CSc1nnc2ccccn12 | -7 | 5 | -1 | 1 | -4 | -1
O=C(CSc1nnc(-c2ccccc2)n1-c1ccccc1)NN=C/C=C\c1ccccc1[N+](=O)[O-] | nt | -3 | 5 | -11 | 5 | -4
CC(C)(C)n1nc(C2CC2)c(Br)c1NC(=O)c1ccccc1Cl | nt | -1 | 2 | -8 | 2 | 0
COc1ccc(-n2c(C)cc(C(=O)CCl)c2C)cc1 | 11 | 24* | 2 | 2 | -1 | 3
CC[n+]1c(/C=C(\C)OC)sc2ccccc21 | 0 | 2 | -1 | 23* | 1 | -1
